# Laboratory results taken from PubChem BioAssay AID2205 (University of Pittsburgh Molecular Library Screening Center, 2009).
# Hit rate of the full screen: of about 200,000 compounds, about 1,600 (0.8%) were called active.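 Rule for the calls: active = plate Z-score above 3 for both tubulin-high and condensed-nucleus cell shares, with cell loss under 80%, at 10 µM; inactive = the rest, inconclusive results apart.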 The entries come from a sample that favours actives as a whole.
# Assay: tubulin staining increase by stabilizing compounds – imaging, high-content imaging, primary screen (AID 2205);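 for % tubulin-high responders: anti alpha tubulin signal scored within the nucleus-defined area of each cell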;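 for toxicity: 0% = mean cell density of plate MIN control wells and 100% = no cells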
# Settings: HeLa tubulin immunostaining HCS, 24 h, at 10 µM; % Hoechst-high responders: measured here: nuclear condensation Hoechst responders, stronger effect = higher value, share of cells brighter than vehicle mean+2SD; % tubulin-high responders: stronger effect = higher value, share of cells brighter than vehicle mean+2SD; toxicity: measured here: cytotoxicity by cell density
SMILES,% Hoechst-high responders [%],% tubulin-high responders,toxicity [%]
CCOc1cccc(-n2nnnc2-c2ccc(OC)cc2)c1,43.4,37.6% (active),41.8
Cc1cc(-c2nnc(CCC(=O)NC(c3ccccc3)c3ccccc3)o2)no1,1.8,2.51% (inactive),7.53
CC(/C=N/NC(=O)c1ccncc1)=C\c1ccco1,2.03,3.19% (inactive),5.26
CN(Cc1ccccc1)C(=O)COC(=O)c1ccccc1Nc1ccccc1,1.59,6.59% (inactive),4.42
CC(/C=N/NC(=O)c1cc(-c2ccc3ccccc3c2)n[nH]1)=C\c1ccco1,24.9,18.2% (active),26.2
COc1ccccc1NC1=NC(c2ccc(Cl)cc2)N=C(N)N1 (stereo not drawn),46.7,18% (active),42.6
O=c1cc(N2CCCCC2)c(-c2ccccc2)nn1Cc1cccc(F)c1,0.91,7.03% (inactive),4.95
CC(C)(O)C#Cc1ncc(C(F)(F)F)cc1Cl,2.46,3.98% (inactive),7.29
Cc1ccc2nc(-c3cccc(Br)c3)cc(C(=O)Nn3cnnc3)c2c1,3.03,6.01% (inactive),5.1
Cc1ccccc1NCC(=O)N/N=C\c1ccc([N+](=O)[O-])s1,2.71,2.44% (inactive),1.44
COc1ccc(-n2c(C)nn(CC3CC3)c2=O)cc1,1.41,0.918% (inactive),4.19
COc1ccc(C(=O)n2nc(-c3ccc(Cl)cc3)nc2N)cc1OC,2.89,4.28% (inactive),4.28
CCOC(=O)Cc1ncccc1C(=O)Nc1ccc(OC)cc1,2.23,3.2% (inactive),5.66
O=C(O)CCN(Cc1ccccc1)S(=O)(=O)c1c(Cl)cccc1Cl,1.31,2.16% (inactive),1.51
CCC1(CC)Cc2ccccc2-c2nc3ccccc3c(=O)n21,1.65,4.36% (inactive),6.77
O=C(COC(=O)Cn1cnc2ccccc2c1=O)NCc1ccccc1Cl,1.88,6.58% (inactive),5.1
CC1=C(C(=O)OCc2ccccc2)C(c2ccco2)n2ncnc2N1 (stereo not drawn),2.47,2.96% (inactive),10.1
CN1C(=O)/C(=C\c2ccc(-c3ccccc3)o2)SC1=S,1.77,6.05% (inactive),4.81
CCN1/C(=C/c2ccc3ccc(C)cc3[n+]2CC)Sc2ccccc21,2.38,4.83% (inactive),9.09
COc1cccc2cc(S(=O)(=O)c3ccc(C)cc3)/c(=N/NS(=O)(=O)c3ccc(C)cc3)oc12,2.11,3.76% (inactive),4.71
CCCCNC(=O)CSc1nc2n[nH]c(C)c2c(=N)n1-c1cccc(Cl)c1C,2.38,2% (inactive),5.31
Cc1ccc(-c2cc(C(=O)N/N=C/C=C/c3ccco3)c3ccccc3n2)cc1C,1.03,1.52% (inactive),10.1
Cc1cccc(C(=O)Nc2ccccc2C(=O)NCc2cccnc2)c1,2.76,2.92% (inactive),4.59
CC1=C(C(=O)Nc2ccccc2)C(c2ccco2)C(C#N)=C(SCC(N)=O)N1 (stereo not drawn),1.48,1.69% (inactive),9.84

SMILES,% Hoechst-high responders [%],% tubulin-high responders,toxicity [%]
CCOc1ccc(NC(=O)CCC(=O)N/N=C/c2ccc([N+](=O)[O-])s2)cc1,1.9,4.38% (inactive),12.5
O=C(N/N=C/c1coc2ccccc2c1=O)c1cc2ccccc2o1,2.07,3.76% (inactive),5.72
O=c1[nH]n(-c2ccc([N+](=O)[O-])cc2)c(=O)c2ccccc12,1.89,3.4% (inactive),9.65
CCn1cc(CN2CCCC(CNS(=O)(=O)Cc3ccccc3)C2)cn1 (stereo not drawn),2.22,3.89% (inactive),8.22
NS(=O)(=O)c1ccc(CCNC(=O)CCCn2c(SCC(=O)N3CCCC3)nc3ccsc3c2=O)cc1,2.7,1.43% (inactive),6.34
COc1ccc(N2CCN(C(=O)C3CCN(S(=O)(=O)c4ccc(C)cc4)CC3)CC2)cc1,2.46,4.98% (inactive),9.28
CC(C)(C)NC(=O)Cn1cnc2cc([N+](=O)[O-])ccc2c1=O,1.76,5.69% (inactive),5.93
COc1ccc(N2CCN(C(=O)CCSCc3ccccc3F)CC2)cc1,1.53,3.62% (inactive),4.73
COc1ccc(CC(NC(C)=O)C(=O)NC2CCN(C(=O)C3CC3)CC2)cc1OC (stereo not drawn),1.12,2.29% (inactive),9.53
CCOc1cc(NS(=O)(=O)c2ccc(OC)cc2)c(OCC)cc1NC(C)=O,0.933,2.92% (inactive),3.17
CCOc1cc(/C=C(\C#N)c2nc(-c3cccs3)c(NC(C)=O)s2)ccc1O,49.3,16.7% (active),32.4
CCCn1c(SCC(=O)Nc2ccc(C)c(S(=O)(=O)N3CCOCC3)c2)n[nH]c1=O,2.38,5.82% (inactive),5.63
COC(=O)C1C(=O)NCC1c1ccc(C)cc1 (stereo not drawn),1.21,1.21% (inactive),6.65
Cc1ccc(S(=O)(=O)CCC(=O)OCc2ccccc2)cc1,1.72,4.05% (inactive),4.99
CN(C)CCCn1c(SCCN2C(=O)c3ccccc3C2=O)nc2ccccc2c1=O,1.95,2.16% (inactive),6.21
Nc1c(C(=O)O)cnn1-c1ccccc1,1.87,1.93% (inactive),3.6
COc1ccccc1N1CC(O)=C(c2nc3ccccc3s2)C1=N,9.29,17.8% (active),14.3
CCOC(=O)N1CCN(S(=O)(=O)c2ccc(C(=O)Nc3ccc(F)cc3F)cc2)CC1,35.2,29.1% (active),67.6
CC(Oc1cccc(NC(=O)c2cccs2)c1)C(=O)c1ccccc1 (stereo not drawn),1.24,0.929% (inactive),5.37
Cc1c(CN2CCC(CO)(CCOc3ccccc3)CC2)[nH]c2ccc(Cl)cc12,7.79,27.6% (active),29.9
O=C(Nc1cccc(F)c1)c1ccc(S(=O)(=O)N2CCCC2)cc1,3.36,4.55% (inactive),7.13
Cc1ccc(Nc2nnc(SCc3ccccc3)s2)cc1,1.53,1.84% (inactive),10
Fc1ccc2c(c1)C(c1cccnc1)=NNC(c1cccs1)=N2,34.4,13.2% (active),33.1
O=C1CC(=O)Nc2cc(S(=O)(=O)N3CCN(c4cccc(C(F)(F)F)c4)CC3)ccc2N1,10.2,22.1% (active),36.8

SMILES,% Hoechst-high responders [%],% tubulin-high responders,toxicity [%]
CCOC(=O)CSC1=C(C#N)C(c2ccco2)C(C(=O)OCc2ccccc2)=C(C)N1 (stereo not drawn),31.7,50.8% (active),30
COc1cccc(NC(=O)c2ccc(S(=O)(=O)N(C)C)cc2)c1,1.38,3.01% (inactive),1.8
COc1ccc(OC)c(Nc2nc(-c3ccc(O)c(O)c3)cs2)c1,33.9,34% (active),37
CCc1cc2cc(OC)ccc2nc1SCC(=O)Nc1cc(OC)c(OC)cc1C(=O)O,1.91,2.13% (inactive),7.82
Cc1ccc(-n2c(C)cc(C(=O)CSc3nnc4ccccn34)c2C)cc1,2.88,3.52% (inactive),5.15
O=[N+]([O-])c1ccc(C=Nc2ccc(Cl)cc2Cl)s1,9.57,11.5% (active),16
COc1cccc(OC)c1C(=O)Nc1ccc(N2CCCCC2)cc1,2.3,2.03% (inactive),6.37
O=C(COC(=O)c1cc(S(=O)(=O)N2CCCCC2)ccc1Cl)NCc1ccco1,2.04,2.32% (inactive),4.83
CC(C)OCCCNC(=O)c1cc(Sc2ccc(F)cc2)nc2ccccc12,1.81,1.25% (inactive),6.52
Cc1ccc(S(=O)(=O)N(C)C2(C)CCS(=O)(=O)C2)cc1 (stereo not drawn),1.21,1.1% (inactive),7.98
CCOc1ccc(C2C(C(=O)NC)=C(C)Nc3nc4ccccc4n32)cc1OC (stereo not drawn),1.52,3.35% (inactive),7.37
CCOc1[nH]n(-c2ccc(Cl)cc2)c(=O)c1C=Nc1ccc(O)cc1,12.9,33.2% (active),43.1
Cc1onc(C(=O)NCc2ccc(F)cc2)c1[N+](=O)[O-],1.75,2.95% (inactive),6.2
Cc1nn(C)cc1/C=N/NC(=O)c1sc2ccccc2c1Cl,0.999,1.5% (inactive),12.2
NC(=O)c1ccccc1N(Cc1ccccc1)S(=O)(=O)c1ccccc1,0.852,1.16% (inactive),4.6
COc1ccccc1C(c1nnnn1CC1CCCO1)N1CCN(c2ccccc2)CC1 (stereo not drawn),1.03,3.39% (inactive),0.528
CC(C)(C)c1nc2ccccc2c(=O)n1N1C(=O)c2ccccc2C1=O,13.9,28.9% (active),37.9
O=C(NNc1ccccn1)c1ccc(Cl)nc1,2.04,3.3% (inactive),8.78
O=[N+]([O-])c1ccc(Sc2n[nH]c(-c3ccco3)n2)nc1,1.75,2.25% (inactive),7.26
COc1ccc(-c2n[nH]c(C)c2-c2ccc(OC)c(OC)c2)c(O)c1,19,42.8% (active),76
O=C(CCN1C(=O)/C(=C/c2cccs2)SC1=S)NNC(=O)c1cccc(O)c1,1.28,1.78% (inactive),8.2
COc1ccc(/C=C/C(=O)Nc2ccc3c(c2)OCCO3)cc1OC,1.93,1.43% (inactive),9.72
CCc1ccccc1NC(=O)Cc1cn(C)c2ccccc12,1.88,2.42% (inactive),1.32
